Shiga toxin inh – A qHTS for Small Molecule Inhibitors of Shiga Toxin; AID 2315, 2010; Vero cells, Shiga toxin protein synthesis inhibition reporter; inhibition, % at 38.7 µM; hit rate 9.2% among 290,000; in the data active means inhibition mostly above about 28%, no sharp cut-off; inactive means mostly below about 43%; further: 0% is about no effect
HCV inhibitor – qHTS Assay for Inhibitors of Hepatitis C Virus (HCV); Huh7.5.1 HCVcc-Cre infection, luciferase reporter, 44 h; Potency, µM (series often up to 41.8 µM), for inactives: top-dose activity change, negative = inhibition, actives largely listed as inhibitors; hit rate 3.4% among 340,000; AID 651820, 2012; further: potency means the concentration at half of the fitted maximal effect; on the % scale 0 is the no-effect control and ±100 the full control effect
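Seed cells (1,000/well) for 4 h; treat with compound and infect with HCVcc-Cre, moi about 0.5. Incubate 44 h, then detect luciferase activity.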
Pf growth 48h – Primary qHTS for delayed death inhibitors of the malarial parasite plastid, 48 hour incubation; P. falciparum luciferase growth in erythrocytes, 48 h; Potency, µM (top dose mostly 28.7 µM), inactives show at the highest dose activity change, negative = inhibition, actives largely listed as inhibitors; hit rate 5.9% among 310,000; AID 504832, 2011; further: potency means the concentration at half of the fitted maximal effect; on the % scale 0 is the no-effect control and ±100 the full control effect
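Luciferase-expressing P. falciparum in infected erythrocytes (2% hematocrit, 0.1% parasitemia final) in RPMI 1640/0.5% Albumax were exposed to compound for 48 hours at 37 C, 5% CO2; growth read as luminescence.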
AMA1 RON2 block – qHTS for Inhibitors of AMA1-RON; Towards Development of Antimalarial Drug Lead: Primary Screen. Potency, µM (highest dose often 58.2 µM), for the others: at the highest dose activity change, negative = inhibition, actives largely listed as inhibitors. AlphaScreen AMA1-biotinylated RON2 peptide binding. hit rate 0.2% among 360,000;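 further: potency means the concentration at half of the fitted maximal effect; 0% = vehicle wells and -100% = peptide control; nearly all actives have a fitted effect of over 45% in size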
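AMA1 (3D7) with his tag at 25 nM final met compounds first, then biotinylated RON2 peptide at 25 nM; detection used donor plus acceptor beads, 10 µg/mL apiece, read by AlphaScreen after 30 min at room temperature.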
Pf growth 96h – Primary qHTS for delayed death inhibitors of the malarial parasite plastid, 96 hour incubation; P. falciparum luciferase reporter growth, 96 h; Potency, µM (series often up to 28.7 µM), inactives show at the top dose activity change, negative = inhibition, most hits filed as inhibitors; hit rate 6.9% among 320,000; further: potency means the concentration at half of the fitted maximal effect; on the % scale 0 is the no-effect control and ±100 the full control effect
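Two parasite generations (96 h, 37 C, 5% CO2) of compound exposure in infected erythrocytes (0.05% parasitemia, 2% hematocrit). Luciferase-reporter P. falciparum; decreased luminescence indicates inhibited growth, aimed at apicoplast-acting delayed death.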
Cycloheximide cs – Cycloheximide Counterscreen for Small Molecule Inhibitors of Shiga Toxin. cell reporter, cycloheximide protein synthesis inhibition counterscreen. max response, %. hit rate 12% among 300,000. AID 2314, 2010; in the data active means max response mostly above about 13%, no sharp cut-off; inactive means mostly below about 14%; further: read at 38.3 µM for the half of the compounds with a filed dose; 0% is about no effect
Active calls of the source: *; ! = a repeat was not active; [ ] = dose if it differs, or a comment. A selection: hits, their analogues and other compounds. The true share with any hit is near 21%. Unless noted, the call rests on the fitted dose curve; in most records, active means well fitted curve in the direction sought with a large enough effect; inconclusive means small, poorly fitted or top-dose-only effect, or another doubt; inactive means no such curve, though single readings can be large; an effect the other way counts as inactive or inconclusive.

For Clc1ccc2[nH]cc(-c3nnnn3-c3ccccc3)c2c1 the results were Shiga toxin inh 19, HCV inhibitor inconclusive, Pf growth 48h -18%, AMA1 RON2 block 0%, Pf growth 96h -7% and Cycloheximide cs 1.
For CC1CN(S(=O)(=O)c2cccc(C(=O)N(Cc3nnc(-c4ccccc4Cl)o3)C3CC3)c2)CC(C)O1 (centres undefined) the results were HCV inhibitor inconclusive, Pf growth 48h inconclusive, AMA1 RON2 block 84% and Pf growth 96h 12µM*.
`CCOc1ccc(-c2nc(CCl)cs2)cc1OC` gave Shiga toxin inh 41, HCV inhibitor -10%, Pf growth 48h 50%, AMA1 RON2 block 0%, Pf growth 96h 49% and Cycloheximide cs 17*.
`CCOC(=O)c1c(C)[nH]c(C(=O)CSc2nnc(C3CC3)n2N)c1C` gave Shiga toxin inh 30, HCV inhibitor inconclusive, Pf growth 48h 0.33µM*, AMA1 RON2 block 6% and Cycloheximide cs 17*.
For CCOC1(C)OCC(=O)[C@]2(CCC3C4CCC5=CC(=O)C=CC5(C)C4C(=O)CC32C)O1 (some centres undefined) the results were Shiga toxin inh -2, HCV inhibitor 13%, Pf growth 48h 10µM*, AMA1 RON2 block 12%, Pf growth 96h inconclusive and Cycloheximide cs -1.
Screening CCCc1cc(NCCCn2ccnc2)n2nc(C)c(-c3ccccc3)c2n1 returned Shiga toxin inh -6, HCV inhibitor -36%, Pf growth 48h inconclusive, AMA1 RON2 block -11%, Pf growth 96h 0.41µM* and Cycloheximide cs -7.
Cn1c(SCC(=O)N2CCN(S(=O)(=O)c3ccccc3)CC2)nc2ccccc21 was read as Shiga toxin inh -18, HCV inhibitor -14%, Pf growth 48h inconclusive, AMA1 RON2 block 5%, Pf growth 96h inconclusive and Cycloheximide cs 10.
`CC(=O)Nc1ccc(CCc2nc3ccccc3[nH]2)cc1` gave Shiga toxin inh 14, HCV inhibitor 23%, Pf growth 48h 45%, AMA1 RON2 block -5%, Pf growth 96h inconclusive and Cycloheximide cs 3.
Screening O=C(Nc1ccc(S(=O)(=O)Nc2nccs2)cc1)c1c(F)c(F)c(F)c(F)c1F returned Shiga toxin inh -13, HCV inhibitor inconclusive, Pf growth 48h -8%, AMA1 RON2 block -24%, Pf growth 96h 3.7µM* and Cycloheximide cs 1.
O=C(O)C1C(c2ccccc2)c2ccccc2C(O)C1CO (centres undefined) was read as HCV inhibitor 16% and AMA1 RON2 block 20%.
Screening Nc1c(C(=O)c2ccccc2)sc2nsc(SCCN3CCCC3)c12 returned Shiga toxin inh 104*, HCV inhibitor inconclusive, Pf growth 48h inconclusive, AMA1 RON2 block -16%, Pf growth 96h inconclusive and Cycloheximide cs 40*.
For CC(C)c1ccc(NC(=O)C2Cc3c(-c4ccccc4Oc4ccccc4)ccnc3O2)cc1 (centres undefined) the results were AMA1 RON2 block 0%.
Screening CCOc1cc(CNC2CCCC2)ccc1OCc1ccccc1Cl returned Shiga toxin inh -4, HCV inhibitor 3.2µM*, Pf growth 48h inconclusive, AMA1 RON2 block -7%, Pf growth 96h -55%[5.75 µM] and Cycloheximide cs -8.
`CCn1cc(CN2CCC(n3nccc3NC(=O)CCc3ccccc3)CC2)cn1` gave Shiga toxin inh -11, HCV inhibitor 1%, Pf growth 48h -15%, AMA1 RON2 block -5%, Pf growth 96h 33% and Cycloheximide cs 6.
CCOc1cc([N+](=O)[O-])c2nc(N)sc2c1 was read as Shiga toxin inh 5, HCV inhibitor inconclusive, Pf growth 48h 20%, AMA1 RON2 block -6%, Pf growth 96h 17% and Cycloheximide cs 10.
For Cn1c(SCC(=O)c2ccc3c(c2)OCCO3)nnc1C1CC1 the results were Shiga toxin inh 44*, HCV inhibitor 21%, Pf growth 48h 26%, AMA1 RON2 block 4%, Pf growth 96h inconclusive and Cycloheximide cs 18*.
`CC1CCCC(C)N1C(=O)c1ccccc1Nc1ccc(SC(F)F)cc1` (centres undefined) gave Shiga toxin inh -12, HCV inhibitor 2.8µM*, Pf growth 48h inconclusive, AMA1 RON2 block -7%, Pf growth 96h 13µM* and Cycloheximide cs -4.
For Nc1ccc2cc3[nH]c4cc(N)ccc4c3nc2c1 the results were HCV inhibitor 1.6µM* and AMA1 RON2 block -31%.
For CCn1c(=O)ccc2cc([N+](=O)[O-])ccc21 the results were Shiga toxin inh 26, HCV inhibitor 17%, Pf growth 48h 2%, AMA1 RON2 block -9%, Pf growth 96h 9% and Cycloheximide cs -1.
Screening O=C1CC[C@@H](C(=O)O)N1 returned HCV inhibitor 11%, Pf growth 48h inconclusive, AMA1 RON2 block 6% and Pf growth 96h 13µM*!.
For CN(C)c1ccc(P(=O)(OCc2ccccc2)C(O)c2ccccc2)cc1 (centres undefined) the results were Shiga toxin inh -14, HCV inhibitor 8%, Pf growth 48h 10µM*, AMA1 RON2 block -9%, Pf growth 96h 2.3µM* and Cycloheximide cs 8.
Screening Cc1ccc(CNC2CCCCC2)s1 returned Shiga toxin inh -14, HCV inhibitor 13%, Pf growth 48h 0%, AMA1 RON2 block -4%, Pf growth 96h inconclusive and Cycloheximide cs 3.
For CC(OC(=O)C1CCN(c2ccc(C(F)(F)F)cn2)CC1)C(=O)c1ccccc1 (centres undefined) the results were HCV inhibitor -7%, Pf growth 48h -6%, AMA1 RON2 block -11% and Pf growth 96h 10%.
`CC(C)(C)C(=O)Nc1ccccc1C(=O)Nc1ccccn1` gave Shiga toxin inh 13, HCV inhibitor -17%, Pf growth 48h -21%, AMA1 RON2 block -12%, Pf growth 96h 0% and Cycloheximide cs -1.
For O=C(NNS(=O)(=O)c1ccc(F)cc1)C1CCN(Cc2cccc(F)c2)CC1 the results were Shiga toxin inh 18, HCV inhibitor 9%, Pf growth 48h 4%, AMA1 RON2 block 14%, Pf growth 96h -26% and Cycloheximide cs -1.
For CCC(c1nnnn1Cc1ccc(OC)cc1)N(CCCO)Cc1cc2cc3c(cc2[nH]c1=O)OCO3 (centres undefined) the results were Shiga toxin inh 26, HCV inhibitor 8%, Pf growth 48h inconclusive, AMA1 RON2 block -8% and Cycloheximide cs -1.
O=C(NNC(=O)c1cccs1)c1ccc(Cl)cc1 was read as Shiga toxin inh 24, HCV inhibitor 0%, Pf growth 48h 53%, AMA1 RON2 block -3%, Pf growth 96h inconclusive and Cycloheximide cs 19*.
O=C(NCc1cc(Cl)cc(Cl)c1)c1ccc2sc([C@H]3C[C@H](O)[C@@H](CO)O3)nc2c1 was read as AMA1 RON2 block 7%.
`Cc1nc2ccc([N+](=O)[O-])cc2c(=O)n1Cc1ccc(Br)cc1` gave Shiga toxin inh 17, HCV inhibitor inconclusive, Pf growth 48h 4%, AMA1 RON2 block -6%, Pf growth 96h 3.3µM* and Cycloheximide cs -1.

Screens as filed in PubChem.
